Laboratory results reported in PubChem BioAssay (NCATS).
Calls of active or inactive are those of the source. Entries that show only a call come without a potency. Calls come from the whole dose curve; as a rule, active = well fitted curve in the direction sought with a large enough effect; inconclusive = small, poorly fitted or top-dose-only effect, or another doubt; inactive = no such curve, though single readings can be large or run the other way.

biological target: T1, Hexokinase-4 (Homo sapiens) + Glucokinase regulatory protein (Homo sapiens) (UniProt P35557+Q14397); test: qHTS assay for inhibitors of recombinant human GCK-GKRP interaction: Diaphorase-coupled assay (AID 743205); settings: G6PDH/diaphorase resorufin fluorescence; series mostly up to 57.5 µM
In short: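 A kinetic fluorescence read (Ex 525/Em 590 nm, every minute for 30 minutes) tracked resorufin from a G6PDH-diaphorase coupled GCK reaction. It contained 10 nM GST-GCK, 10 nM FLAG-GKRP, 5 mM glucose, 0.4 mM ATP in Hepes pH 7.6. Normalized to with/without-enzyme DMSO controls.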

T1 sequence (P35557 whole entry, looked up): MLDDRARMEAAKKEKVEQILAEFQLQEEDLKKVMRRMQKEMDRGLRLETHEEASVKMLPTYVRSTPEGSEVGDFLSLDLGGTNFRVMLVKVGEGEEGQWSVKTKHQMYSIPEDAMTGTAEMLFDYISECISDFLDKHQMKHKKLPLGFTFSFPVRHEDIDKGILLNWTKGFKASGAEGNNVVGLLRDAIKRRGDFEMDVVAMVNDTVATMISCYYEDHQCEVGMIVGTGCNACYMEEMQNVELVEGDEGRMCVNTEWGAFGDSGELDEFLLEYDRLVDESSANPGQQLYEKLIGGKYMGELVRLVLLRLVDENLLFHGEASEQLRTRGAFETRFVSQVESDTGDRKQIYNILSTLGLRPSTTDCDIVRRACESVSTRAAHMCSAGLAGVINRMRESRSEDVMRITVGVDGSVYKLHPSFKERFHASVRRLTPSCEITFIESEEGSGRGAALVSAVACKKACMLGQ
T1 sequence (Q14397 whole entry, looked up): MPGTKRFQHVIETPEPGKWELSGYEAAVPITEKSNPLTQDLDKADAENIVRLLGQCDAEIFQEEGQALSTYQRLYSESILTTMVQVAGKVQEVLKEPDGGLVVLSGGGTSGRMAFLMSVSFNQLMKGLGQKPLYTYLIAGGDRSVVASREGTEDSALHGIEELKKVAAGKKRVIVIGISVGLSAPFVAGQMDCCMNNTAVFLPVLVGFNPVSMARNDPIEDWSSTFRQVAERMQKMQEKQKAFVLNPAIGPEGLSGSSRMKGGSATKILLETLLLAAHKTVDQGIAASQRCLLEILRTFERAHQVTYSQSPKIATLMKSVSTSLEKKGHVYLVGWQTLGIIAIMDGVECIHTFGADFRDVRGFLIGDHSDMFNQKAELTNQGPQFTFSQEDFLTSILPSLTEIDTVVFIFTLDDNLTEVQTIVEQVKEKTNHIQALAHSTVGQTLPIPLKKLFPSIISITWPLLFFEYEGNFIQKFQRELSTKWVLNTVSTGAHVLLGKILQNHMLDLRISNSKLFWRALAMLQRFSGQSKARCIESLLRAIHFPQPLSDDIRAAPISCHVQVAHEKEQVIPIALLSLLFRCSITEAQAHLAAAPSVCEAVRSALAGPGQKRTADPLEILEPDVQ

| SMILES | Potency |
| --- | --- |
| CC[C@@H]1Cc2cc(O)ccc2C2=C1c1ccc(O)cc1C[C@H]2CC | inactive |
| Cc1cccc(C)c1OCC(N)C(C)C (stereo unspecified) | inactive |
| C/C(=C\c1ccc(C(=O)O)cc1)c1ccc2c(c1)C(C)(C)CCC2(C)C | inactive |
| CC1=C(/C=C/C(C)=C/C=C/C(C)=C\C(=O)O)C(C)(C)CCC1 | inactive |
| CSC(N)=NCCC[C@H](N)C(=O)O | inactive |
| Cc1cc2c(cc1Cl)N(C(=O)Nc1ccnc3ccccc13)CC2 | inactive |
| C[N+](C)(C)CC=O | inactive |
| CC1CCN(CC[C@H]2CCCN2S(=O)(=O)c2cccc(O)c2)CC1 | inactive |
| NC1(C(=O)O)CC1 | inactive |
| O=C(OCCN1CCOCC1)C1(c2ccccc2)CCCCC1 | inactive |
| CCCc1c(OCCCOc2ccc(OCC(=O)O)cc2)ccc(C(C)=O)c1O | inactive |
| CC(O)C(O)[C@H]1CNc2nc(N)[nH]c(=O)c2N1 (stereo partly specified) | inactive |
| COc1ccc(-c2cc3ncc(C)n3c(Nc3ncccc3C(N)=O)n2)cc1OC | inactive |
| CNc1cc(NS(=O)(=O)c2ccc(N)cc2)nc(NC)n1 | inactive |
| COc1ccccc1N1CCN(CCCCNC(=O)c2ccc3ccccc3c2)CC1 | inactive |
| NC(N)=NC(N)=Nc1ccccc1 | inactive |
| CCCCCCCCCCC/C=C\C(C)(C)/C=C\CCCC(=O)O | inactive |
| O=C(O)/C=C/c1ccc(O)c(O)c1 | inactive |
| COc1cc2c(CCNC(C)=O)c[nH]c2cc1O | inactive |

| SMILES | Potency |
| --- | --- |
| COC(=O)C1=C(C)NC(C)=C([N+](=O)[O-])C1c1ccccc1C(F)(F)F (stereo unspecified) | inactive |
| C[C@H](O)C(=O)C1=Nc2c(nc(N)[nH]c2=O)NC1 | inactive |
| O=C(c1ccc2c(c1)OCCO2)N1CCCCC1 | inactive |
| O=C(O)c1cccnc1C(=O)O | inactive |
| O=C(O)/C(=C/c1c(C(=O)O)[nH]c2cc(Cl)cc(Cl)c12)c1ccccc1 | inactive |
| N#C/C(=C\c1ccc(O)c(O)c1)C(=O)NCCc1ccccc1 | inactive |
| CCCC(=O)NCCc1c2n(c3ccc(OC)cc13)CCCc1ccccc1-2 | inactive |
| COc1cc(/C=C(\C#N)C(=O)c2ccc(O)c(O)c2)cc(I)c1O | inactive |
| CC(C)(C)c1ccc(/C=C/C(=O)Nc2ccc3c(c2)OCCO3)cc1 | inactive |
| CC(C)NCC(O)COc1ccc(CC(N)=O)cc1 (stereo unspecified) | inactive |
| COc1ccc2c(c1)c(CC(=O)O)c(C)n2C(=O)c1ccccc1 | inactive |
| CCCCCCCCCCCCCCSCC(=O)O | inactive |
| CCC(=O)N1CCN(C(=O)c2ccccc2)CC1 | inactive |
| Cc1cc(Cn2cnc3c2C[C@@H](C(=O)O)N(C(=O)C(c2ccccc2)c2ccccc2)C3)ccc1N | inactive |
| NC1(C(=O)O)CCc2cc(C(=O)O)ccc21 (stereo unspecified) | inactive |
| CC(=O)[C@H]1CCC2C3CC=C4C[C@@H](OS(=O)(=O)O)CC[C@]4(C)C3CC[C@@]21C (stereo partly specified) | inactive |
| CCN(CC)CCOC(=O)c1cc(Cl)c(N)cc1OC | inactive |
| c1ccc(C(NCc2cccnc2)(c2ccccc2)c2ccccc2)cc1 | inactive |
| CCCc1c(-c2ccc(O)cc2)nn(-c2ccc(O)cc2)c1-c1ccc(O)cc1 | inactive |

biological target: T1, Hexokinase-4 (Homo sapiens) + Glucokinase regulatory protein (Homo sapiens); test: qHTS assay for inhibitors of recombinant human GCK-GKRP interaction: ADP-Glo assay (AID 743206); settings: ADP-Glo luminescence, 60 min; series mostly up to 76.9 µM
In short: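 Pin-transferred compounds meet a 15 nM GST-GCK/15 nM FLAG-GKRP/2 uM S6P mix (dispense concentrations). ATP is then added to 0.4 mM final with 5 mM glucose, and the reaction runs 60 min at room temperature. ADP is quantified luminescently.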

| SMILES | Potency |
| --- | --- |
| CC[C@@H]1Cc2cc(O)ccc2C2=C1c1ccc(O)cc1C[C@H]2CC | inactive |
| Cc1cccc(C)c1OCC(N)C(C)C (stereo unspecified) | inactive |
| C/C(=C\c1ccc(C(=O)O)cc1)c1ccc2c(c1)C(C)(C)CCC2(C)C | inactive |
| CC1=C(/C=C/C(C)=C/C=C/C(C)=C\C(=O)O)C(C)(C)CCC1 | inactive |
| CSC(N)=NCCC[C@H](N)C(=O)O | inactive |
| Cc1cc2c(cc1Cl)N(C(=O)Nc1ccnc3ccccc13)CC2 | inactive |
| C[N+](C)(C)CC=O | inactive |
| CC1CCN(CC[C@H]2CCCN2S(=O)(=O)c2cccc(O)c2)CC1 | inactive |
| NC1(C(=O)O)CC1 | inactive |
| O=C(OCCN1CCOCC1)C1(c2ccccc2)CCCCC1 | inactive |
| CCCc1c(OCCCOc2ccc(OCC(=O)O)cc2)ccc(C(C)=O)c1O | inactive |
| CC(O)C(O)[C@H]1CNc2nc(N)[nH]c(=O)c2N1 (stereo partly specified) | inactive |
| COc1ccc(-c2cc3ncc(C)n3c(Nc3ncccc3C(N)=O)n2)cc1OC | inactive |
| CNc1cc(NS(=O)(=O)c2ccc(N)cc2)nc(NC)n1 | inactive |
| COc1ccccc1N1CCN(CCCCNC(=O)c2ccc3ccccc3c2)CC1 | inactive |
| NC(N)=NC(N)=Nc1ccccc1 | inactive |
| CCCCCCCCCCC/C=C\C(C)(C)/C=C\CCCC(=O)O | inactive |
| O=C(O)/C=C/c1ccc(O)c(O)c1 | inactive |
| COc1cc2c(CCNC(C)=O)c[nH]c2cc1O | inactive |

| SMILES | Potency |
| --- | --- |
| COC(=O)C1=C(C)NC(C)=C([N+](=O)[O-])C1c1ccccc1C(F)(F)F (stereo unspecified) | inactive |
| C[C@H](O)C(=O)C1=Nc2c(nc(N)[nH]c2=O)NC1 | inactive |
| O=C(c1ccc2c(c1)OCCO2)N1CCCCC1 | inactive |
| O=C(O)c1cccnc1C(=O)O | inactive |
| O=C(O)/C(=C/c1c(C(=O)O)[nH]c2cc(Cl)cc(Cl)c12)c1ccccc1 | inactive |
| N#C/C(=C\c1ccc(O)c(O)c1)C(=O)NCCc1ccccc1 | inactive |
| CCCC(=O)NCCc1c2n(c3ccc(OC)cc13)CCCc1ccccc1-2 | inactive |
| COc1cc(/C=C(\C#N)C(=O)c2ccc(O)c(O)c2)cc(I)c1O | inactive |
| CC(C)(C)c1ccc(/C=C/C(=O)Nc2ccc3c(c2)OCCO3)cc1 | inactive |
| CC(C)NCC(O)COc1ccc(CC(N)=O)cc1 (stereo unspecified) | inactive |
| COc1ccc2c(c1)c(CC(=O)O)c(C)n2C(=O)c1ccccc1 | inactive |
| CCCCCCCCCCCCCCSCC(=O)O | inactive |
| CCC(=O)N1CCN(C(=O)c2ccccc2)CC1 | inactive |
| Cc1cc(Cn2cnc3c2C[C@@H](C(=O)O)N(C(=O)C(c2ccccc2)c2ccccc2)C3)ccc1N | inactive |
| NC1(C(=O)O)CCc2cc(C(=O)O)ccc21 (stereo unspecified) | inactive |
| CC(=O)[C@H]1CCC2C3CC=C4C[C@@H](OS(=O)(=O)O)CC[C@]4(C)C3CC[C@@]21C (stereo partly specified) | inactive |
| CCN(CC)CCOC(=O)c1cc(Cl)c(N)cc1OC | inactive |
| c1ccc(C(NCc2cccnc2)(c2ccccc2)c2ccccc2)cc1 | inactive |
| CCCc1c(-c2ccc(O)cc2)nn(-c2ccc(O)cc2)c1-c1ccc(O)cc1 | inactive |
